“And” between values parts separate entries of the source, which are not always exact repeats. Equal values may be shown once. Records with an inconclusive call do not appear. A call without a number means that no potency is given here. Some compounds were tested as several samples or in several runs, with calls that do not always agree. The source made the active and inactive calls. Calls come from the whole dose curve; as a rule, active = well fitted cell-killing curve with a large enough effect in the repeat runs; inconclusive = weak or mixed curves, or effect the other way; inactive = no such curve, though single readings can be large or run the other way.

The results in this text go back to PubChem BioAssay (Tox21).
Potency is the fitted concentration of half-maximal effect.

The test is described as follows: qHTS assay for identifying genotoxic compounds that show differential cytotoxicity against isogenic chicken DT40 cell lines with known DNA damage response pathways - wild type cell line (AID 743012). Note: nearly all actives have a fitted effect of over 60% in size. As to conditions: DT40 wild type chicken cells viability, CellTiter-Glo, 40 h; series mostly up to 68.4 µM. The text has this:
U.S. Tox21 Program National Center for Advancing Translational Sciences [NCATS] NIH Chemical Genomics Center [NCGC] U.S. Environmental Protection Agency [EPA] National Institutes of Environmental Health Sciences [NIEHS] National Toxicology Program [NTP] U.S. Food and Drug Administration [FDA] Tox21 Assay Overview: DNA repair pathways play a critical role in cellular homeostasis by repairing DNA damage induced by endogenous processes and xenobiotics. Isogenic chicken DT40 cell lines deficient in different DNA repair pathways can be used to identify genotoxic compounds and aid in characterizing the nature of the DNA damage induced. Two DNA repair-deficient cell lines with disrupted genes, Rad54/Ku70 or Rev3, were used to screen the Tox21 10K compound library. Possible genotoxicity was based on the presence of a significant increase in cytotoxicity in one or more of the DNA repair-deficient cell lines compared to that observed in the parental DNA repair-proficient cell line. CellTiter Glo viability assay (Promega, Madison, WI) was used to measure cell viability in these cells after compound treatment. This assay includes the data from the wild type cell line.
Tox21 Assay Protocol Summary: 300 DT40 wild type cells in 5 uL/well were dispensed into white, solid-bottom 1536-well plates using a Multidrop Combi (ThermoFisher Scientific, Waltham, MA) dispenser. After the assay plates were incubated at 37 C/5% CO2 for approximately 0.5 hour, 23 nL of compounds dissolved in DMSO, positive controls or DMSO only was transferred into the assay plate by a pintool work station (Kalypsys, San Diego, CA). The assay plates were incubated at 37 C/5% CO2 for 40 hours. After 5 uL per well of CellTiter-Glo reagent was added into each well of the assay plates, the plates were incubated for 30 min at room temperature and the luminescence intensity of the plates was measured using a ViewLux (PerkinElmer, Shelton, CT) plate reader.
Take `C=C1C[C@]23C[C@@]1(O)CC[C@H]2[C@@]12C=C[C@H](O)[C@@](C)(C(=O)O1)[C@H]2[C@@H]3C(=O)O`: the Potency result was “inactive”.
Next, `Cc1ccc([N+](=O)[O-])cc1N`: “inactive”; `CCCCCCC(=O)O`: “inactive”.
For the compound `CCn1cc(C(=O)O)c(=O)c2cc3c(cc21)OCO3`, the Potency entry was “inactive”.
`O=C1O[C@H]([C@H](O)CO)C(O)=C1O`: the Potency result was “inactive”.
Next, `Cc1ccccc1C=O`: “inactive”; `O=C(Cl)c1ccc(C(=O)Cl)cc1`: “inactive”.
On to `Cc1cc(CC(=O)O)n(C)c1C(=O)c1ccc(Cl)cc1`, for which the Potency entry was “inactive”.
As for `COC(=O)OC`, the Potency result was “inactive”.
`CC1(C)C(=O)N(Cl)C(=O)N1Cl`: the Potency result is “inactive”.
As to `Cc1cc(C)cc(O)c1`, the Potency entry was “inactive”.
`COc1ccccc1[N+](=O)[O-]`: the Potency entry was “inactive”.
Regarding `CCc1cccc(O)c1`, the Potency entry is “inactive”.
On to `O=C(O)C1=NN(c2ccc(S(=O)(=O)O)cc2)C(=O)C1`, for which the Potency result was “inactive”.
Next, `Cc1cc(C)c(O)c(C)c1`: “inactive”; `C1CCCNCC1`: “inactive”; `COCN(COC)c1nc(N(COC)COC)nc(N(COC)COC)n1`: “inactive”.
Next, `C=CC(=O)NCOCCCC`: “inactive”.
Next, `CCCCC(=O)O`: “inactive”.
For the compound `CCCCCCCCCCCCCC(=O)O`, the Potency entry was “inactive”.
Next, `CC(C)c1ccc(C(C)C)cc1`: “inactive”.
Take `CC/C=C(\C(=O)N[C@@H]1C(=O)N2C(C(=O)OCOC(=O)C(C)(C)C)=C(COC(N)=O)CS[C@H]12)c1csc(N)n1`: the Potency entry is “inactive”.
As for `CC(C)=CCC/C(C)=C/C=O`, the entry is “inactive”; as for `CCc1cccc(CC)c1N`, “inactive”.
Next, `Nc1nc(N)c2nc(-c3ccccc3)c(N)nc2n1`: 11.9 µM (active) and 12.3 µM (active) and 4.86 µM (active).
As for `CN=C(NC#N)NCCSCc1nc[nH]c1C`, the entry is “inactive”; as for `C=C(CC(=O)O)C(=O)O`, “inactive”.
In the case of `N[C@@H](Cc1cc(I)c(Oc2ccc(O)c(I)c2)c(I)c1)C(=O)O`, the Potency is 29.8 µM (active) and inactive.
Next, `C[n+]1ccn(CCO)c1`: “inactive”; `C[Si](C)(C)N[Si](C)(C)C`: “inactive”; `OC[C@H]1O[C@@H](Oc2ccc(O)cc2)[C@H](O)[C@@H](O)[C@@H]1O`: “inactive”.
`C=CC(C)(C)C`: the Potency entry was “inactive”.
Take `OCCOCCOCCOCCOCCO`: the Potency entry is “inactive”.
`CCCCCCCCC(=O)O`: the Potency result was “inactive”.
Next, `CS(=O)(=O)c1ccc(Cl)cc1`: “inactive”; `COc1c2ccoc2cc2oc(=O)ccc12`: “inactive”.
Next, `CC(=O)c1nccs1`: “inactive”; `COc1ccc([C@@H]2CC(=O)c3c(O)cc(O[C@@H]4O[C@H](CO[C@@H]5O[C@@H](C)[C@H](O)[C@@H](O)[C@H]5O)[C@@H](O)[C@H](O)[C@H]4O)cc3O2)cc1OC`: “inactive”; `CCCCC(CC)COC(=O)c1ccc(C(=O)OCC(CC)CCCC)cc1` (stereo not given): “inactive”.
Next, `O=[N+]([O-])c1ccccc1C(F)(F)F`: “inactive”.
